Here are results for five compounds from PubChem BioAssay (NCATS).

Assay [1] has as its target Lysosomal acid glucosylceramidase (Homo sapiens) (UniProt P04062). Description: Glucocerebrosidase-p2 (AID 348; in the data active means potency below about 10 µM; further: potency means the concentration at half of the fitted maximal effect). Particulars: purified GBA, blue fluorogenic substrate, 40 min. A digest of the protocol: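 Compounds titrated from 0.6 nM upwards against 0.2 nM enzyme in pH 5.9 citric acid/KH2PO4, taurocholate, tween-20; blue fluorogenic substrate 80 uM, 40 min room temperature, stopped and read Ex 365/Em 440 for AC50.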

In assay [2] the target is Cytochrome P450 1A2 (Homo sapiens) (UniProt P05177). Description: p450-cyp1a2 (AID 410; calls by dose curve; further: potency means the concentration at half of the fitted maximal effect). Particulars: recombinant CYP1A2, luciferin-ME demethylation, luminescence; series mostly up to 57 µM. In a few lines: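 Human CYP1A2 (20nM) demethylated Luciferin-ME at its Km (100uM) in 100mM KPO4. After 10 min compound preincubation, NADPH regeneration ran the reaction 60 min at room temperature. Luciferin was read by luminescence, normalized to 57 uM furafylline.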
Sequence of Cytochrome P450 1A2 (Homo sapiens) (P05177 whole entry, looked up): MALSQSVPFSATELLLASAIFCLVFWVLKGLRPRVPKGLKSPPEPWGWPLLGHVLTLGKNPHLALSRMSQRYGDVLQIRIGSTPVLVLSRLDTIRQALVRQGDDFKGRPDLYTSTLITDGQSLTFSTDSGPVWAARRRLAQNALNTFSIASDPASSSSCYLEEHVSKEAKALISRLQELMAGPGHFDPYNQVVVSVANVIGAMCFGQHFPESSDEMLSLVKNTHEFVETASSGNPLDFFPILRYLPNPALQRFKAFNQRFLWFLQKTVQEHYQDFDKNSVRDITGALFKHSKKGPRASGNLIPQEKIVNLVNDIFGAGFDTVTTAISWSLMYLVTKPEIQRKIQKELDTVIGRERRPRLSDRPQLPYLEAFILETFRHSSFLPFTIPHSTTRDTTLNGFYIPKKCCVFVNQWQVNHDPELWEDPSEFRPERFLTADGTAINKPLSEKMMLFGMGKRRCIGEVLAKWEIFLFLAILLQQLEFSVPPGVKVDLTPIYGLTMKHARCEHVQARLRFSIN

Assay [3] has as its target Glucocorticoid receptor (Homo sapiens) (UniProt P04150). Description: GR-GFP Redistribution (AID 450;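 active means compounds whose dose series gives a full or clear partial fitted curve of increased nuclear translocation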; further: potency means the concentration at half of the fitted maximal effect). The note with it: U2OS GR-GFP nuclear translocation, laser cytometry, 2 h.
Assay [4] has the same target. Description: GR-EFC Redistribution (AID 451; calls by dose curve; further: potency means the concentration at half of the fitted maximal effect). The note with it: CHO-K1 GR-EFC translocation, beta-gal luminescence, 2 h. In a few lines: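 Translocation of GR-ED fusion to nuclear EA restores b-gal, read by luminescence after 1 h room-temperature detection. Engineered CHO-K1 biosensor cells, 1,000/well, exposed 2 h at 37 C to titrations up to 46 uM final.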
Assay [5] concerns the target Mitogen-activated protein kinase 10 (Mus musculus) (UniProt Q61831). Description: JNK3 AlphaScreen Assay (AID 530).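 Further: kinase came from lysate of stimulated human HepG2 cells; signal reports phosphorylation of biotinylated GST-cJun 1-79 at Ser73 with 10 µM ATP; on the % scale 0 is the no-effect control and ±100 the full control effect.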 Particulars: JNK3 lysate, c-Jun phosphorylation; series mostly up to 57.1 µM. A digest of the protocol:
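Room-temperature AlphaScreen kinase assay; pre-activated HepG2 lysate as JNK3 source, biotin-GST-cJun(1-79) substrate, 10 uM ATP, compound 15 min preincubation.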
For orientation: Alpha assays give light when donor and acceptor beads are brought close together.

Assay [6] has as its target 3',5'-cyclic-AMP phosphodiesterase 4B (Homo sapiens) (UniProt Q07343). Description: qHTS Assay for Inhibitors of PDE-IV (AID 607; active means well fitted activation curve with a large enough effect in the main read-out, with a control signal flat, not every such curve was filed as active; further: % of control where 0% means no effect). Particulars: HEK293 ACTOne CNG channel cells, membrane potential fluorescence; series mostly up to 22.9 µM. In a few lines: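 HEK293 ACTOne cells with CNG channel (1000/well), endogenous PDE4; membrane potential dye, compounds up to 22.9 uM final. Fluorescence Ex 535/Em 590; RO 20-1724 (100 uM final) as reference.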

A short description of assay [7]: qHTS Assay for Identification of Small Molecule Agonists for Hypoxia Response Element Signaling Pathway (AID 914; active means well fitted activation curve with a large enough effect in the signal ratio, with a control signal flat, not every such curve was filed as active; the % refers to the signal ratio; further: potency means the concentration at half of the fitted maximal effect). Particulars: ME-180 HRE-bla reporter, beta-lactamase ratio, CoCl2, 17 h; activation: stronger effect = higher value. In a few lines: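 Cells were plated overnight, pin-dosed with compound in a titration series, co-stimulated with EC50 CoCl2 and incubated 17 hours at 37 degrees Celsius. CCF4 substrate was then loaded, and AC50 values came from the 460nm/530nm ratio.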
In general terms: Quantitative high-throughput screening tests each substance at several concentrations.

Assay [8] can be described thus: qHTS Assay for Lipid Storage Modulators (AID 1519; calls by dose curve). Particulars: Drosophila S3 cells, BODIPY lipid droplet/cell ratio, laser cytometry, cells loaded with oleic acid. In a few lines: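 Cells seeded at 5,000 per well were treated with compounds over a concentration series and loaded with oleic acid (400 uM, as added). Lipid droplet fluorescence (488 nm excitation, 500-530 nm channel) was read by laser-scanning cytometry and normalized to 20 uM Triacsin C.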

Assay [9] in a line: AP1 Signaling Pathway (AID 357). Further: on the % scale 0 is the no-effect control and ±100 the full control effect. The note with it: ME-180 AP-1-bla reporter, EGF-induced, beta-lactamase ratio, 5 h; at 7.69 µM (top of the series) unless noted. A digest of the protocol: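 In this screen, ME-180 cells in Opti-MEM with 0.5% dialyzed FBS received EC50 EGF and compound titrations for 5 h. AP-1 reporter beta-lactamase was detected via CCF4 ratio, giving AC50 for positive and negative modulators.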

A short description of assay [10]: NFAT Signaling Pathway (AID 444).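 Further: carbachol stimulus at about its EC50 of 1 µM final; on the % scale 0 is the no-effect control and ±100 the full control effect.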 The note with it: Jurkat NFAT-bla M1, carbachol, beta-lactamase ratio, 5 h. A digest of the protocol: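 Read-out: CCF4 FRET ratio (460 nm/530 nm) after 1 h RT dye loading, used for %activity and AC50 from titration series. Cells: Jurkat NFAT-β-lactamase/M1 line, treated with compound plus 1 uM carbachol for 5 h, 37 °C.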
Assay [11] can be described thus: Stat Signaling Pathway (AID 446).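 Further: ME-180 cervical cancer cells given 40 pM IL-6 alongside compound; SIE-controlled beta-lactamase reporter measured as 460/530 nm FRET emission ratio; on the % scale 0 is the no-effect control and ±100 the full control effect.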 Particulars: ME-180 (cervical carcinoma) SIE beta-lactamase reporter, IL-6 stimulated, 5 h. In a few lines:
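ME-180 cells carrying a SIE-driven beta-lactamase reporter are stimulated with 40 pM IL-6 for 5 h at 37C in the presence of compound. The 460/530 nm FRET substrate ratio is read after 2.5 h at RT. Data are normalised to 300 pM IL-6 and to 125 nM JAK inhibitor controls.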

A short description of assay [12]: Confirmation and Secondary Assay for Modulators of Hemoglobin Beta Chain Splicing at IVS2 654 locus (AID 910; active means well fitted curve in the direction sought with a large enough effect; an effect the other way counts as inactive or inconclusive;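 further: HeLa cells stably carrying EGFP split by mutant beta-globin IVS2-654 intron; per-well total GFP intensity by laser scanning cytometry after 2-day treatment; % of control where 0% means no effect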). Particulars: HeLa EGFP-654 splicing reporter, GFP fluorescence, 48 h; series mostly up to 38.3 µM. In a few lines: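 Readout: per-well total peak green fluorescence (488 nm ex, 500–520 nm em) from objects 5–250 µm, reflecting correct splicing of an EGFP-654 reporter. Compounds were applied for 2 days at 37 °C to overnight-plated HeLa EGFP-654 cells; controls were DMSO and 500 nM IVS2-654 PNA.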

Assay [13] can be described thus: Confirmation and Secondary Assay for Modulators of Hemoglobin Beta Chain Splicing at IVS2 705 locus (AID 930; active means well fitted curve in the direction sought with a large enough effect; an effect the other way counts as inactive or inconclusive;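 further: HeLa cells stably expressing the EGFP-705 splicing reporter; GFP fluorescence per well restored by corrected splicing of the IVS2-705 intron in EGFP; % of control where 0% means no effect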). The note with it: HeLa EGFP-705 splicing reporter, GFP fluorescence, 48 h; series mostly up to 38.3 µM. In a few lines:
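Splice-correction reporter: EGFP cDNA split by beta-globin intron 2 bearing the 705 mutation, stably in HeLa. Compound incubation 2 days, 37C; fluorescent objects 5-250 µm summed per well.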

In assay [14] the target is Cytochrome P450 3A4 (Homo sapiens) (UniProt P08684). Description: qHTS Assay for Activators of Cytochrome P450 3A4 (AID 885; active means well fitted curve in the direction sought with a large enough effect; an effect the other way counts as inactive or inconclusive; further: nearly all actives have a fitted effect of over 65% in size). Particulars: recombinant CYP3A4, Luciferin-PPXE luminescence, 60 min; series mostly up to 57.1 µM. In a few lines: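 Human CYP3A4 (20 nM) with Luciferin-PPXE at 25 uM (its KM) in 200 mM KPO4; 10 min compound preincubation, then NADPH regeneration and 60 min reaction at RT. Luciferin read by luminescence; normalized to 57 uM ketoconazole full inhibition.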
Sequence of Cytochrome P450 3A4 (Homo sapiens) (P08684 whole entry, looked up): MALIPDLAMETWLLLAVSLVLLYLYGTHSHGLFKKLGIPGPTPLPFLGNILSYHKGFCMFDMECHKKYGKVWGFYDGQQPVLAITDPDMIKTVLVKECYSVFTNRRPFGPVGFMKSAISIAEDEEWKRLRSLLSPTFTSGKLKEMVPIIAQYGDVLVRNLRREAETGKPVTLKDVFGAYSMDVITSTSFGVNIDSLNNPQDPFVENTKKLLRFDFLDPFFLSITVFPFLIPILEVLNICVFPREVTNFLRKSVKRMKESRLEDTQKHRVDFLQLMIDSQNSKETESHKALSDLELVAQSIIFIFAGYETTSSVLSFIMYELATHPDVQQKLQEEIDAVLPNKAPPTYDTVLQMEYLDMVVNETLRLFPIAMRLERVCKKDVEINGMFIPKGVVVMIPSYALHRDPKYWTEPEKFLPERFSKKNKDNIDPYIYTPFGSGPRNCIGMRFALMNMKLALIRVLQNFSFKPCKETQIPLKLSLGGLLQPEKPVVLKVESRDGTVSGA

Assay [15] addresses Cytochrome P450 2D6 (Homo sapiens) (UniProt P10635). Description: qHTS Assay for Inhibitors and Substrates of Cytochrome P450 2D6 (AID 891; active means well fitted curve in the direction sought with a large enough effect; an effect the other way counts as inactive or inconclusive; further: potency means the concentration at half of the fitted maximal effect; nearly all actives have a fitted effect of over 60% in size). Particulars: recombinant CYP2D6, luciferin-ME EGE luminescence; series mostly up to 57.1 µM. A digest of the protocol:
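Human CYP2D6 (5 nM) with 30 uM Luciferin-ME EGE (at Km) in 100 mM KPO4, compound preincubated 10 min, then NADPH regeneration system for 60 min at room temperature. Luciferin read by luminescence; normalized to 1.43 uM quinidine.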

Assay [16] concerns the target Cytochrome P450 2C19 (Homo sapiens) (UniProt P33261). Description: qHTS Assay for Inhibitors and Substrates of Cytochrome P450 2C19 (AID 899; active means well fitted curve in the direction sought with a large enough effect; an effect the other way counts as inactive or inconclusive; further: potency means the concentration at half of the fitted maximal effect; nearly all actives have a fitted effect of over 60% in size). The note with it: recombinant CYP2C19, luciferin-H EGE luminescence; series mostly up to 57.1 µM. A digest of the protocol:
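Reactions contain 5nM enzyme, 10uM Luciferin-H EGE (KM) and 50mM KPO4; compound preincubates 10 min at 37C, NADPH regeneration starts turnover for 60 min. Luminescence after detection reagent gives activity.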

Assay [17] concerns the target Ubiquitin carboxyl-terminal hydrolase 1 (Homo sapiens) (UniProt O94782). Description: Inhibitors of USP1/UAF1: Pilot qHTS (AID 504865; active means well fitted curve in the direction sought with a large enough effect; an effect the other way counts as inactive or inconclusive;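 further: rhodamine fluorescence freed from ubiquitin-rhodamine substrate followed over time; top concentration of the series differs between compounds; on the % scale 0 is the no-effect control and ±100 the full control effect; nearly all actives have a fitted effect of over 35% in size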). Particulars: purified USP1/UAF1, Ub-rhodamine cleavage fluorescence; series mostly up to 54.9 µM. In a few lines:
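Enzyme-free wells gave the negative control, while test wells held 1nM USP1/UAF1 preincubated with compound for 15 min at room temperature. Ub-Rho at 150nM final started the reaction, and fluorescence at 480/540 nm was recorded kinetically.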

Assay [18] in a line: qHTS profiling for inhibitors of Plasmodium falciparum proliferation (AID 504749; active means well fitted curve in the direction sought with a large enough effect; an effect the other way counts as inactive or inconclusive;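 further: 0% = DMSO vehicle and full inhibition = artemisinin control; nearly all actives have a fitted effect of over 60% in size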). The note with it: P. falciparum in erythrocytes, SYBR Green DNA, 72 h, at 12.8 µM (top of the series). A digest of the protocol:
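Three-day growth assay of blood-stage parasites in erythrocytes (0.3% parasitemia, 2.5% hematocrit) at 37 C, 5% CO2, quantified by SYBR Green DNA staining after overnight detergent lysis.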

Where [19] appears, read: measured here: cell count channel max response.
The mark [20] stands for this setting: measured here: lipid channel max response.
[21] abbreviates: at 7.69 µM (top of the series) unless noted.

“And” between values parts separate entries of the source, which are not always exact repeats. Equal entries are not always repeated. Records with an inconclusive call do not appear. Where a structure was tested more than once in an assay, its records may differ in their call. The source made the active and inactive calls. Unless noted, the call rests on the fitted dose curve; in most records, active means well fitted curve in either direction with a large enough effect (not every such curve was filed as active); inconclusive means small, poorly fitted or top-dose-only effect, or another doubt; inactive means flat fitted curve, though single readings scatter.

Sequence of 3',5'-cyclic-AMP phosphodiesterase 4B (Homo sapiens) (Q07343 whole entry, looked up): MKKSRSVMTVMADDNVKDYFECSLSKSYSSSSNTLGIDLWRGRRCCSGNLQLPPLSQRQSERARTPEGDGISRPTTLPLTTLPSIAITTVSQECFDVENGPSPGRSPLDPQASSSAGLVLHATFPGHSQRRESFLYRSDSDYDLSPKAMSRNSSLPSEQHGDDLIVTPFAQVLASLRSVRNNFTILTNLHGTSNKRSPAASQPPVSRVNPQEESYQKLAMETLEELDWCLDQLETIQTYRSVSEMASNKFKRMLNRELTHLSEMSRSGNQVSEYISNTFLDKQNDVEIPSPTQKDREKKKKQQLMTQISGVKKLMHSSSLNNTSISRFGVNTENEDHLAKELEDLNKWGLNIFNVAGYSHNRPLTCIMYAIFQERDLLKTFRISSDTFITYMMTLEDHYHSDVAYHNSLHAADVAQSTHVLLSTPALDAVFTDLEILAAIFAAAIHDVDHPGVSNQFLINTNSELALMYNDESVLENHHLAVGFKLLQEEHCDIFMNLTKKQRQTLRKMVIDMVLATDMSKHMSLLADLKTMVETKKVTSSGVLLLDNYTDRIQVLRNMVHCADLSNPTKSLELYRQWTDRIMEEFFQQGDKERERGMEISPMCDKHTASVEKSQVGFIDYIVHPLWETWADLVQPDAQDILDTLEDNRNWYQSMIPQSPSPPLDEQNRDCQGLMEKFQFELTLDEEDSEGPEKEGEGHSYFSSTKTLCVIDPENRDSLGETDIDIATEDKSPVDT
Sequence of Cytochrome P450 2D6 (Homo sapiens) (P10635 whole entry, looked up): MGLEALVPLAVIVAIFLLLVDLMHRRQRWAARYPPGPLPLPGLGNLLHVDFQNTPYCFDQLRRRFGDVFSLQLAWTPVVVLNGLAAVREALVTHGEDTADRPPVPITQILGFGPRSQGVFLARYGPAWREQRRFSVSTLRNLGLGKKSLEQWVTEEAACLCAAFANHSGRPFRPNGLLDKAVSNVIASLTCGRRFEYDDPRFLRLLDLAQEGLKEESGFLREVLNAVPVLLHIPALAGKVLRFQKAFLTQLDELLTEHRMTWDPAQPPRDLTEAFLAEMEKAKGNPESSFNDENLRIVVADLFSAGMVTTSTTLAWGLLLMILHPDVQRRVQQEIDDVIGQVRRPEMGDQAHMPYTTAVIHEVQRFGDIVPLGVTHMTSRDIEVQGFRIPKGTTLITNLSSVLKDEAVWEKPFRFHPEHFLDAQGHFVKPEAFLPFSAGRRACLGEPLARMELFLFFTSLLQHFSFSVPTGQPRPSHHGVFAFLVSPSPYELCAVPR
Sequence of Glucocorticoid receptor (Homo sapiens) (P04150 whole entry, looked up, the tested form may be a part): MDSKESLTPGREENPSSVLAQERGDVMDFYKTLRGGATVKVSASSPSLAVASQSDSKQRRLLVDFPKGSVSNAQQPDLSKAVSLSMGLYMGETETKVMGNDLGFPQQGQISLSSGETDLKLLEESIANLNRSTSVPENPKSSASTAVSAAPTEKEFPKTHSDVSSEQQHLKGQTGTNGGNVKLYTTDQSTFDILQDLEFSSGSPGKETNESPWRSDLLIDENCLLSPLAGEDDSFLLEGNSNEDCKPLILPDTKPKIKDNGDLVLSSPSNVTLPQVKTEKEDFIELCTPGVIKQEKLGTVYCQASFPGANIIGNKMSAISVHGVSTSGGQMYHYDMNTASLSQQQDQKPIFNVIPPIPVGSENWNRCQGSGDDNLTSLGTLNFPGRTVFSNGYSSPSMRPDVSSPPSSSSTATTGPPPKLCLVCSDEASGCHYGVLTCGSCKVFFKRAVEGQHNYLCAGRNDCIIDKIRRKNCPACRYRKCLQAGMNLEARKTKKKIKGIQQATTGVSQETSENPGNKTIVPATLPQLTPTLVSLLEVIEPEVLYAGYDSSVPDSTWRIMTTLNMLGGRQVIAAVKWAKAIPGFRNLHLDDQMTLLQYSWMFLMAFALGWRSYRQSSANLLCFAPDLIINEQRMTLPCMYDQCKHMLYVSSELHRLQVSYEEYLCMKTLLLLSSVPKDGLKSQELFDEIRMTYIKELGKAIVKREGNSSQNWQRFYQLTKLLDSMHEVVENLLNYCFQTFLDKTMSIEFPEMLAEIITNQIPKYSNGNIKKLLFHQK
Sequence of Lysosomal acid glucosylceramidase (Homo sapiens) (P04062 whole entry, looked up): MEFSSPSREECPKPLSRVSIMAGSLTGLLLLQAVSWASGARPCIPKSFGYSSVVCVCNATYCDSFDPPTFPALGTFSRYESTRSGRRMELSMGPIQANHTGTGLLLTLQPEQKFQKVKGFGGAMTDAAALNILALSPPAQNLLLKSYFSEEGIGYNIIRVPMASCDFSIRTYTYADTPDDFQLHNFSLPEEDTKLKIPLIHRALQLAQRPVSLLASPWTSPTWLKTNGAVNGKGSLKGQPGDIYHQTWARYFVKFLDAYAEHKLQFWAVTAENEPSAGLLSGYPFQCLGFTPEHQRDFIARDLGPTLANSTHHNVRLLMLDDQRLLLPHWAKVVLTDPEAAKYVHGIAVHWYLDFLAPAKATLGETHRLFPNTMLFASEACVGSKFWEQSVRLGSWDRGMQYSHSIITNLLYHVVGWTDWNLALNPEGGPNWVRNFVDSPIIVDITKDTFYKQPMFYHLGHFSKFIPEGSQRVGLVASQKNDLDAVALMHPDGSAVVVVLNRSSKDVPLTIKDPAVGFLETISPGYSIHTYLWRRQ
Sequence of Cytochrome P450 2C19 (Homo sapiens) (P33261 whole entry, looked up): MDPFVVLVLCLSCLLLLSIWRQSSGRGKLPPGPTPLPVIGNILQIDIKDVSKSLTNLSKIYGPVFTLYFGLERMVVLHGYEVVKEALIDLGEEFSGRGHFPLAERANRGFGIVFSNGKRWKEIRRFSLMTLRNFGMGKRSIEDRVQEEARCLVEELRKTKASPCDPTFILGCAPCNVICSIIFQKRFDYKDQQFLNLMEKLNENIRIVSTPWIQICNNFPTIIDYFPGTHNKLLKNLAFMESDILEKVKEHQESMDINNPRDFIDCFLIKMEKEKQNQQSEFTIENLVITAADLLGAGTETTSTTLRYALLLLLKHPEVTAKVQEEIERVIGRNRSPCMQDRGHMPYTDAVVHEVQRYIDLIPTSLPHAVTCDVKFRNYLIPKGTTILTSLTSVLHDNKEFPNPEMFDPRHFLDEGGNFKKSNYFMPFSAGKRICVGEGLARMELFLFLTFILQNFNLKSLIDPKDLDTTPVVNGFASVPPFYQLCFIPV
Sequence of Ubiquitin carboxyl-terminal hydrolase 1 (Homo sapiens) (O94782 whole entry, looked up): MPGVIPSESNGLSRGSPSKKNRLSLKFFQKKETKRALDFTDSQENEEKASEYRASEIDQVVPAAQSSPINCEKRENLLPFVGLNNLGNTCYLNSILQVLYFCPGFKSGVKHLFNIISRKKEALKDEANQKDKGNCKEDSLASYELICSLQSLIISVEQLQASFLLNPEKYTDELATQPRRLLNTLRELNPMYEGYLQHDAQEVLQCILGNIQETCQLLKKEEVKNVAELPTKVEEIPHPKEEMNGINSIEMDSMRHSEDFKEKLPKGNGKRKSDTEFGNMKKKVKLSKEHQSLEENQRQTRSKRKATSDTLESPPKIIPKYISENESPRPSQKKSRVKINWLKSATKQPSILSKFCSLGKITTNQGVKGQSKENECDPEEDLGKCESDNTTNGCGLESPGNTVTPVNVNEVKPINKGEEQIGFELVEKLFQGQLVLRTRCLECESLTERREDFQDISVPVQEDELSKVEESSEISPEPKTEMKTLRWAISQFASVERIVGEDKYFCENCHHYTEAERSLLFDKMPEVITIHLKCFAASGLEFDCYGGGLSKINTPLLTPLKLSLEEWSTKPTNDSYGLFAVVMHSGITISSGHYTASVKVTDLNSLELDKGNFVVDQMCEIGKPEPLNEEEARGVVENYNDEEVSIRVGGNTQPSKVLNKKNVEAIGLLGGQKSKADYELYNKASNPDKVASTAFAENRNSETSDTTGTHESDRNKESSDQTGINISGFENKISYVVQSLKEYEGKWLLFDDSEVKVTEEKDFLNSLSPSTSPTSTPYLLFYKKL

Consider `Cn1c(=O)c(-c2ccccc2)nc2cnc(N3CCNCC3)nc21`, for which the Potency was > 11.4 µM (inactive) in assay [1]; 12.6 µM (active) in assay [2]; > 9.22 µM (inactive) in assay [3]; > 46 µM (inactive) in [4]; 3.16 µM (active) in assay [7]. In addition, the Potency entry in assay [5] and in [6] was “inactive” in each case. In addition, in assay [8] (at 57.5 µM (top of the series)), the activity change, negative = inhibition is 5.44% (inactive). Further, the max response in assay [8] (setting [19]) was determined as 18.4%; in assay [8] (setting [20]), 28.4%.
Consider `COc1ccccc1CNc1ncncc1-c1ccc(N(C)C)cc1`, for which the Potency in [1] is > 11.4 µM (inactive); in assay [3] it was > 46 µM (inactive); in [4] it was > 46 µM (inactive). The figures for the activity change, negative = inhibition in assay [9], in [10] (setting [21]) and in assay [8] (at 57.5 µM (top of the series)) were -14.4% (inactive), -2.91% (inactive) and 7.79% (inactive), respectively. For the same compound, the activity, negative = inhibition in [11] (setting [21]) is -7.61% (inactive). Besides, the Potency entry in assay [12] is “inactive”. The outcome in assay [13] was inactive. The max response in [8] (setting [19]) is -12.6%; in assay [8] (setting [20]), -7.14%.
Regarding `c1ccc2c(N3CCNCC3)nc(-c3ccoc3)nc2c1`, the Potency in [1] is > 11.4 µM (inactive); in [3], > 46 µM (inactive); in [4] it was > 46 µM (inactive). For the same compound, the figures for the activity change, negative = inhibition in [9], in [10] (setting [21]) and in assay [8] (at 57.5 µM (top of the series)) were 0.826% (inactive), -11.1% (inactive) and 8.78% (inactive), respectively. In assay [11] (setting [21]), the activity, negative = inhibition is 28% (inactive). The Potency entry in assay [5] and in assay [12] was “inactive” in each case. Moreover, the max response was 9.44% in [8] (setting [19]) and 17.6% in [8] (setting [20]).
In the case of `CC[C@@]12CCCN3CCc4c(n(c5ccccc45)C(=O)C1)[C@H]32`, the Potency in assay [1] is > 11.4 µM (inactive); in assay [2], 10 µM (active); in [15], 20 nM (active) and 63.1 nM (active) and 251 nM (active); in assay [16], 7.94 µM (active). In addition, the activity change, negative = inhibition was -9.8% [at 2.29 µM] (inactive) in assay [2], -5.89% (inactive) in assay [10] (at 7.69 µM (top of the series)), -3.8% (inactive) in assay [10] (at 17.2 µM (top of the series)) and -0.21% (inactive) in [8] (at 25.7 µM (top of the series)). In addition, the activity, negative = inhibition in [11] (at 7.69 µM (top of the series)) is 8.55% (inactive); in assay [11] (at 17.2 µM (top of the series)) it was 14.6% (inactive); in assay [18] (parasite line A) it was 14.8% (inactive); in assay [18] (parasite line B), -2.22% (inactive). In addition, the Potency result in [5], in assay [6], in assay [14] and in assay [17] was “inactive” throughout. Besides, the values for the max response in [8] (setting [19]) and in assay [8] (setting [20]) were -16.7% and -14%, respectively.
`CN1CCN(c2ncc3nc(-c4ccccc4)c(=O)n(CCC#N)c3n2)CC1`: the Potency was > 11.4 µM (inactive) in [1]; 20 µM (active) in [2]; > 9.22 µM (inactive) in assay [3]; > 46 µM (inactive) in assay [4]; 3.16 µM (active) in [7]. Further, the Potency result in [5] and in assay [6] was “inactive” in each case. In addition, in assay [8] (at 57.5 µM (top of the series)), the activity change, negative = inhibition is 6.29% (inactive). Also, the max response came out at 19.8% in assay [8] (setting [19]) and 27.5% in [8] (setting [20]).
